Hits are enriched below; roughly 4% of the tested compounds scored in any of these assays.
HIF-2a block: HIF-2a reporter inhibitors, primary screen, luminescence, 786-0 RCC cells. inhibition, % at 18.8 µM. 0.72% of 360,000 active. 786-0 RCC cells HIF-2a reporter, luciferase luminescence, overnight;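 active means inhibition of the luminescence signal of 40% or more relative to plate controls, in a single-dose primary screen at 18.75 µM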
KKLEB cytotox: cytotoxicity in KKLEB CF airway cells, primary screen, cytotoxicity control for CF NF-kB inhibitor project, cell-based, uHTS, fluorescence assay plates | 0.36% of 360,000 active | KKLEB CF airway cells viability, ATPlite luminescence, overnight; active compounds read low; cells stimulated with P. aeruginosa culture filtrate | activity change (cytotoxicity), % at 5 µM;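 active means corrected activity change at or below -50% at 5 µM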
TWEAK Fn14 block: inhibitors of TWEAK-Fn14 signaling, primary screen, luciferase reporter cells, uHTS. TWEAK-stimulated Fn14 reporter cells, luciferase luminescence, 8 h. inhibition, % at 10 µM. 2% of 360,000 active. AID 1159606, 2016; in the data active means inhibition above about 50%
Peg3 prom inh: Peg3 promoter-driven luciferase inhibitors, primary screen, cell-based, HeLa, luciferase luminescence. HeLa PEG-Prom luciferase reporter, overnight. inhibition, % at 20 µM. 1.7% of 360,000 active. AID 588405, 2011;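 active means inhibition of at least 50% at 20 µM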
CF NFkB inh: inhibitors of PAF-induced NF-kB signaling, primary screen, cell-based, GFP fluorescence, uHTS; 0.86% of 360,000 active; AID 588850, 2011; KKLEB NF-kB-GFP reporter, GFP fluorescence overnight; inhibition, % at 5 µM;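 active means at least 50% inhibition at 5 µM, scaled per plate between neutral and stimulator controls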;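 further: PAF is a Pseudomonas aeruginosa culture filtrate used as stimulus; plate controls were PAF-stimulated DMSO wells for no effect and unstimulated DMSO wells for full effect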
TROY NFkB inh: inhibitors of TROY-driven NF-kB signaling, primary screen, Q293 LMP1-TROYcd cells, NF-kB luciferase, uHTS; AID 1347056, 2019; 0.98% of 360,000 active; Q293 LMP1-TROYcd NF-kB luciferase reporter, 4 h; inhibition, % at 10 µM;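 active means compounds whose plate-normalised and pattern-corrected inhibition of the luciferase reporter signal at the single screening dose is 50% or more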
Mdm2-MdmX confirm: retested Mdm2-MdmX interaction blockers, confirmation, cell-based, luminescence, single concentration, set 2. AID 504601, 2011. shares compounds with HIF-2a block. inhibition, % at 8 µM. 99% of 740 active. SaOS-2 split-luciferase Mdm2/MdmX complementation;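 active means mean inhibition of the luminescence signal across two replicates at or above 26 percent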
Target sequence (O15151 whole entry, looked up): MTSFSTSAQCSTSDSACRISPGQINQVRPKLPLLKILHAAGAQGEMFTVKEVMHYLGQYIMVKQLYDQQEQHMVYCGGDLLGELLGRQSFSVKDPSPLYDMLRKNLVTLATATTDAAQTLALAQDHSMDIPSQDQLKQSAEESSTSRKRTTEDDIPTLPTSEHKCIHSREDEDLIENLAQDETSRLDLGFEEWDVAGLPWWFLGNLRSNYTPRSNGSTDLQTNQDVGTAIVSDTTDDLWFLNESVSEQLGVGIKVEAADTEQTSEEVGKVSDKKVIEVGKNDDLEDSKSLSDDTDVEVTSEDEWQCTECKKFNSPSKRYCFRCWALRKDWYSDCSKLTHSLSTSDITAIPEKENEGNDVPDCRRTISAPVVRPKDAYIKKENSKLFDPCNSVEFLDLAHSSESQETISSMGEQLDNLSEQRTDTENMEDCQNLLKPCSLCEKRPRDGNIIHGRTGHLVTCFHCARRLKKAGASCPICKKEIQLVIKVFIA
Target sequence (Q00987 whole entry, looked up): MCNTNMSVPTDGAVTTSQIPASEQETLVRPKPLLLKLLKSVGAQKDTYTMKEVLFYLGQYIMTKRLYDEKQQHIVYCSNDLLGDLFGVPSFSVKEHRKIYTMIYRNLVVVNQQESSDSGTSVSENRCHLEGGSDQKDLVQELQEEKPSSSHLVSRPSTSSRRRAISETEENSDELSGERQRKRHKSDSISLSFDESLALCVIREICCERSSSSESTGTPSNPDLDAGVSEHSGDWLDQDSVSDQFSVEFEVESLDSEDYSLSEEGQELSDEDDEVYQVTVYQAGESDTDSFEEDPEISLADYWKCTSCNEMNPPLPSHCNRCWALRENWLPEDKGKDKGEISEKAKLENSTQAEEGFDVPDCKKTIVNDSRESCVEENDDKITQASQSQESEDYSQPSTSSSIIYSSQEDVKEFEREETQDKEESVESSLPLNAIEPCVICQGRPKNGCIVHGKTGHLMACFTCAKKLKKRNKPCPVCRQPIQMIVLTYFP
HIF-2a conf: HIF-2a reporter inhibitor retest, confirmation, luminescence, 786-0 RCC cells; inhibition, % at 18.8 µM; AID 651580, 2012; shares compounds with HIF-2a block; 56% of 1,800 active; HIF-2a luciferase reporter luminescence, overnight;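 active means mean inhibition across four replicates of at least 40 percent at the single tested concentration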
HIF-1a cs: HIF-1a luciferase reporter signal reduction – MiaPaCa-2 cells, single concentration, counter-screen for HIF-2a inhibitor project, confirmation | MiaPaCa-2 HIF-1a luciferase reporter, desferoxamine, overnight | shares compounds with HIF-2a block | 72% of 1,800 active | inhibition, % at 18.8 µM | AID 651589, 2012;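 active means mean inhibition of the reporter signal across four replicates at the single tested dose of 50% or more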
Active calls of the source: *; ! = repeats disagree.

Results for CNC(=O)c1cc(Oc2ccc(NC(=O)Nc3ccc(Cl)c(C(F)(F)F)c3)cc2)ccn1 ?
HIF-2a block: 14.9; KKLEB cytotox: -11.9; TWEAK Fn14 block: 84.5*; Peg3 prom inh: 48.9; CF NFkB inh: 74.7*; TROY NFkB inh: 62.2*; Mdm2-MdmX confirm: 99.5*

What do the screens show for `CC(C)c1nnc(NC(=O)c2nc(S(=O)(=O)Cc3ccc(F)cc3)ncc2Cl)s1`?
HIF-2a block: 64.3*; KKLEB cytotox: -100.7*; TWEAK Fn14 block: 99.2*; Peg3 prom inh: 106.1*; CF NFkB inh: 89.2*; TROY NFkB inh: 29.5; Mdm2-MdmX confirm: 103.2*; HIF-2a conf: 66.2*; HIF-1a cs: 106.9*

What do the screens show for `Cc1cccc(CS(=O)(=O)c2ncc(Cl)c(C(=O)Nc3nnc(C(C)C)s3)n2)c1`?
HIF-2a block: 81.7*; KKLEB cytotox: -86.9*; TWEAK Fn14 block: 100.8*; Peg3 prom inh: 106.5*; CF NFkB inh: 92.5*; TROY NFkB inh: 55.0*; Mdm2-MdmX confirm: 103.0*

What do the screens show for `COC(=O)c1cc(=O)n(Cc2ccc(F)cc2)c(=Nc2ccccc2)s1`?
HIF-2a block: 53.1*; KKLEB cytotox: 0.4; TWEAK Fn14 block: 32.1; Peg3 prom inh: 54.9*; CF NFkB inh: 17.6; TROY NFkB inh: 3.4; HIF-2a conf: 26.1; HIF-1a cs: 47.9

Results for CCCCS(=O)(=O)/C=C\C=C/S(=O)(=O)CCCC ?
HIF-2a block: 93.3*; KKLEB cytotox: -70.8*; TWEAK Fn14 block: 79.2*; Peg3 prom inh: 102.0*; CF NFkB inh: 83.9*; TROY NFkB inh: 46.7; Mdm2-MdmX confirm: 102.5*

What do the screens show for `CCCCCOc1ccc(C(=O)C(c2ccccc2)N2CCOCC2)cc1` (configuration not stated)?
HIF-2a block: 22.8; KKLEB cytotox: -3.2; TWEAK Fn14 block: 0.2; Peg3 prom inh: 25.9; CF NFkB inh: 15.3; TROY NFkB inh: 11.9

What do the screens show for `CCOc1ccccc1CNC(=O)C1CCN(c2nnc(C)c3c(C)n(-c4ccc(C)cc4)nc23)CC1`?
HIF-2a block: 70.5*; KKLEB cytotox: -21.0; TWEAK Fn14 block: -13.2; Peg3 prom inh: 97.0*; CF NFkB inh: -47.6; TROY NFkB inh: -28.0; HIF-2a conf: 51.4*; HIF-1a cs: 97.8*

Results for C=CCOn1c(=O)c(-c2ccc(OCC)cc2)[n+]([O-])c2ccccc21 ?
HIF-2a block: -80.4; KKLEB cytotox: 0.4; TWEAK Fn14 block: -35.6; Peg3 prom inh: -61.6; CF NFkB inh: 10.5; TROY NFkB inh: -26.1

Results for CCSCCc1nnc(NC(=O)Nc2cccc(C(F)(F)F)c2)s1 ?
HIF-2a block: 8.8; KKLEB cytotox: -56.5*; TWEAK Fn14 block: 63.8*; Peg3 prom inh: 10.9; CF NFkB inh: 69.8*; TROY NFkB inh: 63.0*; Mdm2-MdmX confirm: 98.0*

Results for O=C(CCCc1ccccc1)NCCc1ccccc1 ?
HIF-2a block: -143.0; KKLEB cytotox: -14.3; TWEAK Fn14 block: -21.3; Peg3 prom inh: -116.3; CF NFkB inh: 10.1; TROY NFkB inh: -52.2

What do the screens show for `O=C(OCc1nnc(-c2ccccc2)o1)C1CCN(C(=O)c2ccc(Cl)cc2)CC1`?
HIF-2a block: 5.9; KKLEB cytotox: 1.1; TWEAK Fn14 block: -2.3; Peg3 prom inh: -12.1; CF NFkB inh: 2.4; TROY NFkB inh: -3.7

Results for O=C(c1ccc(Cl)c(S(=O)(=O)N2CCCCCC2)c1)N1CCCCC1 ?
HIF-2a block: -55.3; KKLEB cytotox: -1.6; TWEAK Fn14 block: -3.5; Peg3 prom inh: -21.5; CF NFkB inh: -16.7; TROY NFkB inh: 1.7

How did CCCC(NC(=O)CCc1c(C)c2cc3c4c(oc3c(C)c2oc1=O)CCCC4)C(=O)O (configuration not stated) do in these assays?
HIF-2a block: 52.1*; KKLEB cytotox: 7.1; TWEAK Fn14 block: 34.6; Peg3 prom inh: -47.3; CF NFkB inh: 14.3; TROY NFkB inh: 20.6; HIF-2a conf: 66.8*; HIF-1a cs: 50.5*

What do the screens show for `N#Cc1cc2nc(O)c(O)nc2cc1[N+](=O)[O-]`?
HIF-2a block: 3.1; KKLEB cytotox: 10.0; TWEAK Fn14 block: 14.3; Peg3 prom inh: -2.1; CF NFkB inh: -4.1; TROY NFkB inh: -13.4

How did Nc1ccc(-c2nc3cc(N)ccc3s2)cc1 do in these assays?
HIF-2a block: -154.3; KKLEB cytotox: 11.3; TWEAK Fn14 block: -8.2; Peg3 prom inh: -148.9; CF NFkB inh: -40.9; TROY NFkB inh: -15.4

What do the screens show for `C[C@H]1COc2cc(N3CCC[C@@H]3CO)ccc2S(=O)(=O)N1`?
HIF-2a block: 0.5; TWEAK Fn14 block: 10.9; TROY NFkB inh: -9.4

Results for O=C(NCc1ccc2c(c1)OCO2)c1ccc(Cl)nc1 ?
HIF-2a block: -0.5; KKLEB cytotox: -0.7; TWEAK Fn14 block: 8.1; Peg3 prom inh: 6.9; CF NFkB inh: -8.8; TROY NFkB inh: -13.7

What do the screens show for `Cc1cc(N2CCN(c3ccc([N+](=O)[O-])c4cccnc34)CC2)c2ccccc2n1`?
HIF-2a block: 32.0; KKLEB cytotox: -12.3; TWEAK Fn14 block: -9.4; Peg3 prom inh: 106.1*; CF NFkB inh: -40.7; TROY NFkB inh: 15.8; Mdm2-MdmX confirm: 102.2*

Results for COc1cc(SC#N)ccc1N=Cc1c(C)[nH]n(-c2ccc(C)c(C)c2)c1=O ?
HIF-2a block: 14.1; KKLEB cytotox: 1.3; TWEAK Fn14 block: 24.2; Peg3 prom inh: 100.4*; CF NFkB inh: 2.7; TROY NFkB inh: 30.4; Mdm2-MdmX confirm: 98.5*

What do the screens show for `CC1(C)CC(=O)C2=C(C1)NC1=C(C(=O)c3ccccc31)C2c1ccc(O)cc1` (configuration not stated)?
HIF-2a block: 43.8*; KKLEB cytotox: -7.5; TWEAK Fn14 block: 11.6; Peg3 prom inh: 14.3; CF NFkB inh: 2.6; TROY NFkB inh: -9.1; HIF-2a conf: 19.5; HIF-1a cs: 39.8

What do the screens show for `CC(=O)Nc1ccc(NC2=C(Cl)C(=O)c3ccccc3C2=O)cc1`?
Mdm2-MdmX confirm: 103.2*

Bioassay records from PubChem BioAssay.
